From article PMC7819943, “Rice protein-binding microarrays: a tool to detect cis-acting elements near promoter regions in rice”
Over roughly 68,000 sequences, “fluorescence intensity (a.u.)” has its median near 9,100; the highest 2% begin near 16,000. Many of the other results were omitted from the sample, so the highest values are more common in it than they were.

Target: OsWRKY34 (Oryza sativa, UniProt Q0JBA9 1-250)
Assay: protein-binding microarray (RPBM); PBS, 2% BSA, 51.3 ng/ul salmon testes DNA, 50 uM zinc acetate, 200 nM TF, 25 C, 1 h; high values mean tight binding
Details: protein: recombinant; tags: N-terminal polyhistidine and DsRed monomer fusion (pET32a); label: CyDye5-dUTP incorporated in the synthesized complementary strand; 3' TTTTT single-stranded linker to array surface; dsDNA, one strand shown
Procedure, shortened: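 Per-feature fluorescence intensity (arbitrary units), read on an Axon 4000B scanner, is the binding signal. Transcription factors carrying an N-terminal polyhistidine tag and DsRed fusion were expressed in E. coli BL21-CodonPlus and purified on Ni–NTA. A custom Agilent array, made double-stranded by primer extension with Cy5-dUTP and blocked with 2% BSA, was incubated with 200 nM protein in PBS, 2% BSA, salmon testes DNA and 50 µM zinc acetate at 25 °C for 1 h and then washed.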

OsWRKY34, sequence (Q0JBA9 entry or part of it): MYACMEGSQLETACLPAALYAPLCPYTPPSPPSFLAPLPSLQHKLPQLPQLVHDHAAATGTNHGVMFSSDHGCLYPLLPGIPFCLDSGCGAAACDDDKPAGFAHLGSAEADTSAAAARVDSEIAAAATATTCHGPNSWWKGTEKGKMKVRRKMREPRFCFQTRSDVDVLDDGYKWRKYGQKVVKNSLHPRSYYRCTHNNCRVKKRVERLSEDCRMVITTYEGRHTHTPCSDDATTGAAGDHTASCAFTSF

Compared with “ATGGGAGGTGGGTGGTACCGTGGTGGTGGTCGCAGATCTGCGGAGTCACCTAGTGCAG”, “CGGAGGCGAGTGGGTGGGTGGTGGTCCAGTGCGGTGGTGCCGGAGTCACCTAGTGCAG” is lower in binding signal: 27200 fluorescence intensity (a.u.) for the first, 9800 fluorescence intensity (a.u.) for the second.

Going from “TCGTGCGTGCGTGAGGGAGGTCGTGGTGGTGGTGGTGGTGCGGAGTCACCTAGTGCAG” to “GGGGACGCAGGAGGAGGTGGGTGGGTCGAGCTCGCTTGCGCGGAGTCACCTAGTGCAG”, the binding signal rises from 9020 fluorescence intensity (a.u.) to 15400 fluorescence intensity (a.u.).

First: TGTGTGAGATTTTTGCATGTTTTTGTTGTGTTTGTTCATACGGAGTCACCTAGTGCAG
Second: TCTGGTTCCATTTTCCACGCACAGGAGAGTGATTACTTTTCGGAGTCACCTAGTGCAG
The binding signal of the first is lower: 8580 fluorescence intensity (a.u.) for the first, 11200 fluorescence intensity (a.u.) for the second.

First: TCTCTCTCTCGTGCGTCACCTCCTCGCGTGCTCAGCGCCGCGGAGTCACCTAGTGCAG
Second: TCCTTGCTCCATCAGTATTACACCACCCAACACAAGCTCACGGAGTCACCTAGTGCAG
The binding signal of the first is lower: 8780 fluorescence intensity (a.u.) for the first, 8870 fluorescence intensity (a.u.) for the second.

Compared with “AGTTAATCCTTGTTAAACTTTGGTTTCAAAACAATTTCCCCGGAGTCACCTAGTGCAG”, “CTCCTCATCCATCCACCACACCACTTGCCTCCAAACAAAACGGAGTCACCTAGTGCAG” is lower in binding signal: 65500 fluorescence intensity (a.u.) for the first, 9340 fluorescence intensity (a.u.) for the second.

First: GGTTCAAATTAACTTTTCAATCTTGGCTGTGTTTGGATCCCGGAGTCACCTAGTGCAG
Second: TCTACAAACTTGGTCAAACTTAAAACAGTTTGACTTTGACCGGAGTCACCTAGTGCAG
The binding signal of the first is lower: 9630 fluorescence intensity (a.u.) for the first, 14600 fluorescence intensity (a.u.) for the second.

First: CGACTTGTTGCCTCAAACAATTCCTGGTTATAAAACACCACGGAGTCACCTAGTGCAG
Second: CCCTCTATAAATGGTTCCTATCACAACCACAAACACCACACGGAGTCACCTAGTGCAG
The binding signal of the first is higher: 35500 fluorescence intensity (a.u.) for the first, 8240 fluorescence intensity (a.u.) for the second.

First: GCTGTTTCCTGGAGGTTCCATCCATGCTATCCTGTGCTCGCGGAGTCACCTAGTGCAG
Second: GACCAACCAAAACCTCCGATCACCTTGTCCCGTACTGAAACGGAGTCACCTAGTGCAG
The binding signal of the first is lower: 8470 fluorescence intensity (a.u.) for the first, 11000 fluorescence intensity (a.u.) for the second.

First: TCACCCCGCCGCCGCCATCCAGGCGCCGACGACCTCCCATCGGAGTCACCTAGTGCAG
Second: CTCTCTTTTCCTTTTCTAATTTTAGATTTTATTTTATTTTCGGAGTCACCTAGTGCAG
The binding signal of the first is higher: 8840 fluorescence intensity (a.u.) for the first, 8600 fluorescence intensity (a.u.) for the second.

Compared with “GTTTTACATTTGTCCTAAATCAAACATATCTATCTTTGACCGGAGTCACCTAGTGCAG”, “GGGGTGGTTTTGGCTGAGCTGCTTGTGTCCTCTTCTTGCTCGGAGTCACCTAGTGCAG” is higher in binding signal: 8180 fluorescence intensity (a.u.) for the first, 18400 fluorescence intensity (a.u.) for the second.

Going from “CAGCTCGAGCTGTTTGCTTGTGGGGTTCTTGTTTTTCTTTCGGAGTCACCTAGTGCAG” to “TGGCTGAGCTTCTTTGCGTGTTCTTGTTTGGGTTTTGGGGCGGAGTCACCTAGTGCAG”, the binding signal rises from 8020 fluorescence intensity (a.u.) to 18700 fluorescence intensity (a.u.).

Going from “TGGTTTTGGCAGCTGCTGTGTGCACTTGTGGGTTTTTTCTCGGAGTCACCTAGTGCAG” to “TTTTTGTGTGTGTGCTGTGTTCTTGGGTTTCTTGGCAATGCGGAGTCACCTAGTGCAG”, the binding signal falls from 8960 fluorescence intensity (a.u.) to 8650 fluorescence intensity (a.u.).

Going from “TTCTTGGCTTGGCTCCTCTGGTGTTCTTGTGCTCTGGGTTCGGAGTCACCTAGTGCAG” to “CATTTTATTGTGAACTTTTTCCTTTTAAACTCGATGTTTACGGAGTCACCTAGTGCAG”, the binding signal rises from 9970 fluorescence intensity (a.u.) to 10700 fluorescence intensity (a.u.).

Going from “GTGATGTTCATGCGACAATGTGTTTCTTCCTGGACATATTCGGAGTCACCTAGTGCAG” to “CGTTGGAAAGCTACTGTTTTGACCCGTTCACACCACTACGCGGAGTCACCTAGTGCAG”, the binding signal rises from 8050 fluorescence intensity (a.u.) to 9680 fluorescence intensity (a.u.).

First: CAAATGGAGGCCCCTTTTAGATACGCTTCCTGTTACTTTCCGGAGTCACCTAGTGCAG
Second: TCCTTCTGTCACCATTCGATTCCCAAACTCTCGCCGCCGCCGGAGTCACCTAGTGCAG
The binding signal of the first is lower: 8710 fluorescence intensity (a.u.) for the first, 9140 fluorescence intensity (a.u.) for the second.

Going from “CATCAGTTGGCGATTCCCGCTGTATCCTAGAATCTGCTGACGGAGTCACCTAGTGCAG” to “CCCGCTTCTTCCCCGCTGCTTGAATCAGTCGTATCCTCACCGGAGTCACCTAGTGCAG”, the binding signal falls from 65000 fluorescence intensity (a.u.) to 11400 fluorescence intensity (a.u.).

Going from “CTCTCTCTCTCTCTCTCTCTCTGCTGTTTTCTGTATCTGACGGAGTCACCTAGTGCAG” to “ACGACAAGAACCACCTCTCTCTCTCTCTCTCACTGTCCACCGGAGTCACCTAGTGCAG”, the binding signal falls from 10100 fluorescence intensity (a.u.) to 9040 fluorescence intensity (a.u.).

First: TTCCCCTTGCTCTTGCATTTGCTGCCGCTCTTCGCCTCTTCGGAGTCACCTAGTGCAG
Second: TCTCTTCTCTTTCTCTCCTCTCTTTTTGCCGCCGCTCGAGCGGAGTCACCTAGTGCAG
The binding signal of the first is higher: 9270 fluorescence intensity (a.u.) for the first, 8900 fluorescence intensity (a.u.) for the second.

Going from “GCCCTTCCTCTCCTCACTCACACTGCCCTGTTCATCTCTTCGGAGTCACCTAGTGCAG” to “AAACTCTCACTCGCTCACTCACACCTCACACGCTGCTGCTCGGAGTCACCTAGTGCAG”, the binding signal falls from 8540 fluorescence intensity (a.u.) to 8070 fluorescence intensity (a.u.).

Going from “TCTCTCTCTCTCCTTCGGCTCATTCGTCACTGTTCCACCGCGGAGTCACCTAGTGCAG” to “GCTCAGCTCTTCACTTCTGCTGCATTCACACCACCACACTCGGAGTCACCTAGTGCAG”, the binding signal falls from 11300 fluorescence intensity (a.u.) to 9310 fluorescence intensity (a.u.).

Compared with “TCAGGCTCTCACTCGCGCTGCATGCCACACTGCTTCTTCTCGGAGTCACCTAGTGCAG”, “CACACACACTGCACTTCGGCTCACTCTCTCCACTGTTCTTCGGAGTCACCTAGTGCAG” is higher in binding signal: 16400 fluorescence intensity (a.u.) for the first, 16700 fluorescence intensity (a.u.) for the second.
